Assay outcomes: PubChem, several laboratories
Hits are enriched below; roughly 2.3% of the tested compounds scored in any of these assays.
proKLK7 act = proKLK7 zymogen activators, primary screen, biochemical, fluorescence intensity. activation, % at 7 µM. Kallikrein-7 (Homo sapiens), P49862. purified proKLK7, EDANS-DABCYL substrate fluorescence; 100% is mature enzyme control, 0% vehicle. 370,000 compounds, 0.9% hits;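 active = activation above the mean of all tested compounds plus 3 SD, computed per campaign excluding outliers beyond control limits, cut at about 13% in these data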
V-ATPase pH = regulators of yeast V-ATPase proton pumping, primary screen, pHLuorin cytosolic pH fluorescence; S. cerevisiae; response, % at 10 µM; 350,000 compounds, 0.37% hits; AID 504577, 2011; in the data active = response mostly above about 7.3%, no sharp cut-off; inactive = mostly below about 5.4%; note: actives read high
ADAM10 inh = human ADAM10 inhibitors, primary screen, biochemical, QFRET, HTS; Disintegrin and metalloproteinase domain-containing protein 10 (Homo sapiens), O14672; inhibition, % at 7 µM; recombinant ADAM10, EDANS/DABCYL FRET peptide cleavage, 3 h; 370,000 compounds, 0.62% hits;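 active = inhibition above a per-campaign cutoff equal to the mean of compounds falling between control-based bounds plus 3 SD, cut at about 20% in these data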;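 note: 0% = DMSO wells while the 100% control is not disclosed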
ADAM17 inh = ADAM17 inhibitors, primary screen, biochemical, QFRET; recombinant ADAM17, EDANS/DABCYL FRET peptide cleavage; inhibition, % at 6.95 µM; 370,000 compounds, 0.83% hits; AID 720648, 2013;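 active = inhibition above the mean of compounds lying between control limits plus 3 SD, set per campaign, cut at about 8.5% in these data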;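 note: 0% = DMSO-only wells as the low control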
Target sequence (P78536 215-824 limits assumed): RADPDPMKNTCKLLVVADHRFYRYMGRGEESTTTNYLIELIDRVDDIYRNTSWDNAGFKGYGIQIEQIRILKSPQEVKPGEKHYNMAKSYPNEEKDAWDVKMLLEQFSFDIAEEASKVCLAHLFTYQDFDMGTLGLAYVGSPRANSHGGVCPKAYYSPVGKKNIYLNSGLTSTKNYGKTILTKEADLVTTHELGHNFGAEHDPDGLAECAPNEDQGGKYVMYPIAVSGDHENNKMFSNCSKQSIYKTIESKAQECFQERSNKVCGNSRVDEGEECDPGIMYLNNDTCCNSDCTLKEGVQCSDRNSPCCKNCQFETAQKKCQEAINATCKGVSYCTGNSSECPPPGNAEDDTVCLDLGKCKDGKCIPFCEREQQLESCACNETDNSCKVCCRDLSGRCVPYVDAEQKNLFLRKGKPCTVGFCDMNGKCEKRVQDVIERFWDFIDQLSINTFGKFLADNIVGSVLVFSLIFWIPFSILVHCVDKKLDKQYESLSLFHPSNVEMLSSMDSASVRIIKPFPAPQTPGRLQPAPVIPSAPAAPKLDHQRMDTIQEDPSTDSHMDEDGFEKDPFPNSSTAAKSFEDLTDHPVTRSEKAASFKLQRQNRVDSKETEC
ADAM10 confirm = human ADAM10 inhibitors, confirmation, biochemical, QFRET, triplicate; shares compounds with ADAM10 inh; ADAM10 QFRET peptide cleavage, EDANS fluorescence; inhibition, % at 6.95 µM; 2,100 compounds, 1% hits; AID 743208, 2013;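 active = inhibition above about 20% chosen separately for each screening run, limit read from the data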;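 note: 0% = DMSO wells and 100% = marimastat wells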
ADAM17 ctr = ADAM17 inhibitors, counter-screen for ADAM10 exosite inhibitor project, biochemical, QFRET, high throughput; 2,100 compounds, 0.5% hits; ADAM17 QFRET peptide cleavage, EDANS fluorescence; inhibition, % at 6.95 µM; shares compounds with ADAM10 inh; AID 743214, 2013;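 active = mean triplicate inhibition above the solvent-only control wells' mean plus 3 SD, cut at about 12% in these data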;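 note: 0% = DMSO wells and 100% = marimastat wells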
Active calls of the source: *; i = inactive; / = not tested or not shown; ! = not active in a repeat.

SMILES	proKLK7 act	V-ATPase pH	ADAM10 inh	ADAM17 inh	ADAM10 confirm	ADAM17 ctr
O=C(COC(=O)c1cccc(S(=O)(=O)N2CCCCC2)c1)NCc1ccccc1	1	-1	-1	-6	/	/
COC(=O)[C@]12C[C@H](CC(=O)NCc3cccs3)C(=O)N(Cc3cccc4ccccc34)C1=C[C@H](C1CCCC1)O[C@@H]2C	0	/	21*	4	9	3
COc1ccc(N2C(=O)CSC23C(=O)N2c4c(cccc43)C(C)=CC2(C)C)cc1 (stereo not given)	0	-3	22*	9	2	0
CC1(Cc2cc(Cl)ccc2C(F)(F)F)C(=O)Nc2cc(C(F)(F)F)ccc21 (stereo not given)	-1	/	18	8	/	/
O=C(Nc1ccc(S(=O)(=O)NCCc2ccccc2)cc1)c1ccc(Br)o1	-1	-3	21*	6	2	1
O=C(Nc1ccc(Br)cc1)OC1CC2CC1[C@H]1CCCCN1C2 (stereo not given in full)	0	/	1	-4	/	/
CSc1ccc(S(=O)(=O)NCc2ccc(Cl)cc2Cl)cc1	0	1	20*	2	2	0
O=C(NN1C(=O)c2ccccc2NC1c1ccco1)c1ccccc1 (stereo not given)	1	3	-114	-46	/	/
CCO[C@@H]1OC(C(=O)O)=C[C@H](c2cn(C(C)=O)c3ccccc23)[C@H]1CCCO	1	0	1	-4	/	/
FC(F)(F)c1ccc(-c2nc(=S)[nH][nH]2)cc1	0	-2	25*	3	1	2
Cc1sc2ncnc(N3CCC(C(=O)NNC(=O)COc4ccccc4Cl)CC3)c2c1C	0	7	26*	0	3	2
COc1cc(NC(=O)C/C(C)=N/NC(=O)c2cccs2)c(OC)cc1Cl	0	-3	28*	15*	0	1
COC(=O)[C@]12C[C@H](CC(=O)NCc3cccs3)C(=O)N(CCC3=CCCCC3)C1=C[C@H](COCc1ccccc1)O[C@@H]2C	0	/	13	5	/	/
CC(C)(C)OC(=O)N1CCC(N[C@@H](Cc2c[nH]c3ccccc23)C(=O)NCC(c2ccccc2)c2ccccc2)(C(=O)NC2CCCCC2)CC1	/	/	14	6	/	/
C[C@@H](O[Si](c1ccccc1)(c1ccccc1)C(C)(C)C)[C@@H]1NC(=O)[C@@H]2C[C@]3(Br)c4ccccc4N(S(=O)(=O)c4ccccc4)[C@@H]3N2C1=O	/	/	6	3	/	/
CCN(CC)S(=O)(=O)c1cccc(NC(=O)COc2ccc(F)cc2Br)c1	0	3	21*	2	-1	1
COc1cccc(C(=O)Nc2cc(S(=O)(=O)N3CCOCC3)ccc2N2CCOCC2)c1	0	-6	4	-2	/	/
COc1ccc2cc(C(N)=O)c(=Nc3ccc(C)cc3)oc2c1	-1	1	-462	-172	/	/
CCOC(=O)N1CCN(CCC(=O)Nc2ccc(OC)cc2)CC1	0	0	71*	-1	1	0
CC(CNC(=O)[C@H]1O[C@@H](n2cnc3c(=O)[nH]c(N)nc32)[C@H](O)[C@@H]1O)c1ccccc1 (stereo not given in full)	0	/	0	0	/	/
COCCNC(=O)C1CC(=O)N(c2ccc(F)c(Cl)c2)C1 (stereo not given)	0	0	-16	-3	/	/
COC(=O)[C@]12C[C@H](CC(=O)NCc3cccc4ccccc34)C(=O)N(CCc3ccc(OC)c(OC)c3)C1=C[C@H](C(C)(C)C)O[C@@H]2C	1	/	22*	7	10	3
O=[N+]([O-])c1ccccc1-c1nc(-c2ccc(Br)o2)no1	0	-1	23*	5	1	1
CCC(=O)OCCCN1CCC2(CCCCC2)C1=O	/	/	4	1	/	/
CN1C(=O)c2cc(NS(=O)(=O)c3ccc(F)cc3)ccc2OC[C@H]2O[C@@H](CC(=O)NCC(F)(F)F)CC[C@@H]21	0	/	26*	-18	13	3
SMILES	proKLK7 act	V-ATPase pH	ADAM10 inh	ADAM17 inh	ADAM10 confirm	ADAM17 ctr
NC(=O)c1ccc(NC(=O)COC(=O)CCSc2ccccc2)cc1	1	2	-1	-1	/	/
C[C@H]1COc2cc(Br)ccc2S(=O)(=O)N1Cc1cn(Cc2ccc(Br)cc2)nn1	0	/	-4	-1	/	/
Cc1cccc(C)c1-c1ccc(CN2C(CC(C)C)C(=O)N(Cc3cn(CCO)nn3)CCS2(=O)=O)cc1 (stereo not given)	0	2	22*	8	11	3
Nc1ccn([C@@H]2O[C@H](C(=O)N3CCN(CCO)CC3)[C@@H](O)[C@H]2O)c(=O)n1	0	/	1	-2	/	/
O=[N+]([O-])c1ccc(-c2cnc(SCc3ccccc3Cl)[nH]2)cc1	0	0	20*	1	5	2
CCC/C=N/Nc1nc2ccccc2s1	-1	-2	25*	7	1	-1
O=C1Cc2ccccc2C(=O)N1Cc1cccc(Cl)c1	-2	-1	10	-3	/	/
CCOC(=O)CC[C@@]1(C(=O)OCC)C[C@@H](CC(=O)NCC23CC4CC(CC(C4)C2)C3)C(=O)N2CCCC=C21	0	/	5	-1	/	/
CCOC(=O)CN1C(=O)[C@]2(OCCC=C[C@H]2C)c2ccccc21	0	/	-13	-6	/	/
COc1cccc(-c2cccc3c4c([nH]c23)[C@@H]2C[C@H]3[C@@H](C(=O)N2CC4)[C@H](C)ON3C)c1	0	/	-88	-28	/	/
COc1cc(C)c(C(=O)Oc2cc(C)c(C(=O)O)c(O)c2)c(O)c1	0	-1	-8	-1	/	/
COCCN1Cc2cc(C(=O)OC)c3c(c2C1=O)c1cc(OC)ccc1n3S(C)(=O)=O	1	/	-15	-4	/	/
O=C(C1=C[C@H](c2csc3ccccc23)C[C@H](OCc2ccc(CO)cc2)O1)N1CCOCC1	1	-2	89*	-1	1	0
CCCCC(NC(=O)COc1cc2c(c3oc(=O)cc(C)c13)CCC(C)(C)O2)C(=O)O (stereo not given)	10	-2	i	-386	/	/
O=C(Nc1nc2ccccc2s1)C1CCCO1 (stereo not given)	0	9	1	-2	/	/
COc1ccc(C2=Nn3c(nnc3-c3ccccc3F)SC2)cc1OC1CCOC1 (stereo not given)	1	-1	0	0	/	/
COc1cc(Br)cc(CNc2ccc(F)c([N+](=O)[O-])c2)c1O	0	3	20*	6	4	1
COc1ccc(-c2csc(C(C)(O)c3cccc(F)c3)n2)cc1 (stereo not given)	0	/	7	3	/	/
CN1C(=O)Cc2cc(S(=O)(=O)N3CCN(c4ccc(Cl)cc4)CC3)ccc21	0	-6	21*	8	-1	0
Cc1cccc(OCC(=O)NNC(=O)c2cc3ccccc3oc2=O)c1	0	5	23*	7	23*	13*
C[C@@H]1CCCCO[C@@H](CN(C)S(=O)(=O)c2ccc(F)cc2)[C@@H](C)CN([C@H](C)CO)C(=O)c2cc(NC(=O)c3ccccc3)ccc2O1	0	3	1	1	/	/
